Screen size: about 120,000 compounds; about 5,300 (4.4%) were called active. Inconclusive results (about 22%) are left out. The full list was thinned out, with actives kept by preference. A number with no mark means an inactive call. Calls come from the whole dose curve; as a rule, active = well fitted inhibition curve with a large enough effect; inconclusive = small, poorly fitted or top-dose-only effect; inactive = no such curve, though single readings can be large or run the other way.
test: qHTS Primary assay for Inhibitors of Plasmodium falciparum Dd2 growth in vitro; note: nearly all actives have a fitted effect of over 65% in size;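 for activity, negative = inhibition: plate controls were DMSO vehicle for no effect and reference drug for full effect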; conditions: P. falciparum Dd2 growth, SYBR Green, 72 h; series mostly up to 28.9 µM; activity, negative = inhibition: at the top concentration
Procedure, shortened: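 Infected erythrocytes (Dd2, 0.3% parasitemia, 2.5% hematocrit final) are added to compound in RPMI-1640/Albumax II medium, grown 72 h at 37C in low oxygen, then lysed with saponin/Triton-X containing SYBR Green and read by fluorescence.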
Potency is the fitted concentration of half-maximal effect.

Compound	outcome	Potency	activity, negative = inhibition
CC(C)CCN1C(=O)CC[C@]2(C(=O)N3CCN(C)CC3)CCCC[C@@H]12	–	11.2 µM (active)	–
CC1=Nc2cc(C(=O)NCc3ccc(C)cc3)ccc2Sc2ccc(Cl)cc21	–	–	-2.44%
COC(=O)C1=C(C)N=C2SC=C(CC(=O)NCCC(C)C)N2C1c1ccccc1Cl (configuration not stated)	–	–	-0.875%
COc1nc2nc(CC3CC3)n(C)c2cc1-c1ccc(CO)cc1	–	–	-10.5% [at 44.1 µM]
COCc1nc(C2CCCN(C(=O)c3ccccn3)C2)no1 (configuration not stated)	–	–	63.7%
COc1ccc(-n2nc(C)c([C@@H]3C=C[C@@H](NC(=O)Nc4ccccc4)C3)c2C)cc1	–	10 µM (active)	–
N#Cc1ccc(S(=O)(=O)NC2CCc3nn(CC4CC4)c(=O)n3CC2)cc1 (configuration not stated)	–	–	5.54%
Cc1nn(-c2ccc(C(C)C)cc2)c(C)c1[C@@H]1C=C[C@@H](NC(=S)NCC(C)C)C1	–	12.6 µM (active)	–
N#Cc1ccc(C(=O)Nc2ccc3n(c2=O)C[C@H]2C[C@@H]3CN(C(=O)NC3CCCCC3)C2)cc1	–	–	-19.6%
Cc1nn(-c2ccc(C(C)C)cc2)c(C)c1[C@@H]1C=C[C@@H](NC(=O)CC2(CC(=O)O)CCCC2)C1	inactive	–	–
Cc1ccc(NC2=C(c3ccc(C(F)(F)F)cc3)C(=O)c3ccccc32)cc1F	–	0.178 µM (active)	–
CCN1CC2(CCN(C(=O)c3cc4c(nc3OC)CCC4)CC2)OC1=O	–	–	6%
Cc1ccc(Cn2c(=O)n(Cc3nc(-c4ccccc4)no3)c(=O)c3cc4c(cc32)OCO4)cc1	–	–	79.1%
CN(CC1CCOC1)C(=O)Nc1ccc(Cl)cc1 (configuration not stated)	inactive [at 5.79 µM]	–	–
O=C(Cn1nc2c(cc1=O)CCCCC2)Nc1nc(-c2ccncc2)cs1	–	–	-14.3%
CCOc1ccc(C2Cn3nnc(-c4nc(-c5cccc(F)c5)no4)c3CO2)cc1 (configuration not stated)	inactive; activator; fitted 1.7783 uM	–	–
CCCCS(=O)(=O)c1oc(-c2cccs2)nc1S(=O)(=O)c1ccccc1	–	10 µM (active)	–
Cc1ccc(C(=O)NC[C@H]2C[C@@H]3CCN2C[C@@H]3c2cc(-c3ccco3)nc(C)n2)cc1	–	3.55 µM (active)	–
Cc1ccc(Nc2nnc(-c3ccc(C)c(S(=O)(=O)N4CCCCC4)c3)c3ccccc23)cc1	–	–	-8.84%
COc1ccc(C(=O)Nc2cccc(-c3nnc4n3CCCC4)c2)cc1	–	10 µM (active)	–
Cc1c(Cl)cccc1NC(=O)CCS(=O)(=O)c1ccc2c(c1)oc(=O)n2C	–	3.16 µM (active)	–
COc1cccc(C(=O)N2CCCN(C(=O)C3CC3)c3ccccc32)c1OC	–	–	0.674%
COCCNC(=O)c1ccc2c(c1)N=C(C)c1cc(C)ccc1S2	inactive	–	–
Fc1ccc(OCc2nc(C3CCNCC3)no2)cc1	–	–	-14.3%
CCC(O)c1cc2n(n1)CCN(C(=O)c1cnc(C)nc1-c1ccccc1)C2 (configuration not stated)	–	–	6.35%

Compound	outcome	Potency	activity, negative = inhibition
CN1CCC2(C1)CN(CC1CC1)c1ccc(C(=O)NC3CC3)cc12 (configuration not stated)	inactive [at 44.1 µM]	–	–
Cn1cc(CNC(=O)C[C@@H]2C[C@H]3O[C@H](CNC4CCCC4)[C@@H](O)[C@H]3O2)cn1	inactive [at 44.1 µM]	–	–
O=C1OC[C@@H]2CCN(Cc3ccccc3)Cc3ccccc3N12	inactive [at 44.1 µM]	–	–
Cc1ccccc1CN1CCC(CNC(=O)c2cc3ccc4cccnc4c3[nH]2)CC1	–	10 µM (active)	–
Cc1oc2ccn(Cc3cccc(F)c3)c(=O)c2c1C(=O)NCc1cccnc1	–	–	-4.3%
O=C(Nc1ccccc1Cl)N1CCc2nc3cc[nH]n3c(=O)c2C1	–	–	-0.962% [at 5.79 µM]
CC(=O)Nc1cccc(-c2nnc3n2CCCC3)c1	–	–	-23.7%
O=C(c1cc2cccnn2n1)N1CCOCC1	–	–	12.2% [at 44.1 µM]
Cc1nc(-c2ccccc2)cc([C@H]2CN3CC[C@H]2C[C@@H]3CNC2CCN(C)CC2)n1	–	–	-10.6% [at 44.1 µM]
CSc1oc(-c2cccs2)nc1S(=O)(=O)c1ccc(Br)cc1	–	–	6.08%
Cc1ccccc1N(C)C1CN(Cc2cccc3ccccc23)C1	–	10 µM (active)	–
Cc1ccccc1CN1CCC(N2CCCC(C(=O)NC3CC3)C2)CC1 (configuration not stated)	–	–	-22.1%
CCc1nc2c(c(-c3ccc(Cl)cc3)n1)CCN([S+](=O)([O-])c1cccs1)CC2	–	12.6 µM (active)	–
COc1cc2c(cc1Oc1cccc(N(C)C)c1)NC(=O)C21CCN(c2cnccn2)CC1	–	0.891 µM (active)	–
Oc1ccccc1CNC1(Cc2cc(CN3CCOCC3)on2)COC1	–	–	14% [at 44.1 µM]
C[C@H](C(=O)N1Cc2ccccc2CC2(CCN(Cc3ccncc3)CC2)C1)c1ccccc1	–	11.2 µM (active)	–
O=C1Nc2ccc(Br)cc2C(=O)N2CCN(C(=O)C3CCCCC3)C[C@H]12	–	–	2.95% [at 44.1 µM]
CN1C(=O)CC(C(=O)O)C12CCN(Cc1cccc(OC(F)F)c1)CC2 (configuration not stated)	–	–	18.1%
CCOc1ccccc1NC(=O)N1c2ccccc2CC1c1nc(C(C)C)no1 (configuration not stated)	–	–	-4.28% [at 5.79 µM]
O=C(O)c1ccnc(-c2ccnc(NCCN3CCCCC3CO)n2)c1 (configuration not stated)	–	–	23.5%
Cc1cc2nc3n(c(=O)c2n1CC(=O)NCc1ccccc1Cl)CCCC3	–	–	12.7%
COCCN1CCCCCC(O)c2cc(C(=O)Nc3cccc(OC)c3)ccc21 (configuration not stated)	–	–	-3.74%
CC(C)OCC(=O)N1CCN(c2nc(-c3ccccc3)nc3c2CCC3)CC1	–	12.6 µM (active)	–
CN1c2cc(C(=O)Nc3ccc(Cl)cc3)ccc2C(=O)N2CCCCCC21 (configuration not stated)	–	–	-7.59%
COc1ccc(S(=O)(=O)N[C@H]2C[C@H]3C(=O)NC[C@@H](CCC(=O)N4CCc5ccccc54)N3C2)cc1	–	–	-28.7%

Compound	outcome	Potency	activity, negative = inhibition
O=C(C1CC1)N1CCc2cc(Br)cc(S(=O)(=O)N3CCN(c4ccccc4F)CC3)c21	–	–	24%
CCc1ccc(NC(=O)c2cc(S(=O)(=O)NC3CCCCCC3)ccc2F)cc1	–	7.94 µM (active)	–
O=C(CC1CC1)N1C[C@H]2OC(=O)N(CCc3cccc(Cl)c3)[C@H]2C1	inactive	–	–
Cc1cccc(N2CCN(C(=O)c3cc4n(n3)CC(c3ccc(Cl)cc3)OC4)CC2)c1 (configuration not stated)	inactive	–	–
COc1ccccc1-c1cc(C(F)(F)F)nc(S(=O)(=O)CCCC(=O)Nc2cc(C)ccc2O)n1	–	–	11.2%
COc1cccc(CN2Cc3nc(Nc4cccc(F)c4)ccc3OCC2=O)c1	–	–	-23.1% [at 44.1 µM]
Cc1ccc(NC(=O)Cn2c(-c3ccc(Cl)cc3)nc(C)c(CCO)c2=O)cc1C	–	–	-20.1%
O=C(CSc1oc(-c2ccc(F)cc2)nc1S(=O)(=O)c1ccc(Br)cc1)NC1CCCCC1	–	–	13.2%
Cc1ccc(NC(=O)CN2c3ccccc3S(=O)(=O)c3ccccc32)cc1F	–	–	-2.41%
C=CCN(C)C[C@H]1CN2CC[C@H]1C[C@@H]2CNC(=O)Nc1cccc(SC)c1	–	–	-1.33% [at 44.1 µM]
CCOC(=O)N1CCc2c(sc(NCc3cccc(F)c3)c2C(=O)Nc2ccccc2OCC)C1	–	4.47 µM (active)	–
CC(C)N1C(=O)CO[C@H]2CCN(CCCc3ccccc3)CC[C@@H]21	inactive	–	–
COc1ccc(NC(=O)C2CN(S(=O)(=O)c3cccnc3)CC23CCCCC3)cc1F (configuration not stated)	inactive	–	–
COc1ccccc1-c1cc([C@H]2CN3CC[C@H]2C[C@@H]3CNC(=O)c2ccco2)nc(C)n1	–	10 µM (active)	–
CCCn1c2ccccc2c2cnn(CC(=O)N(CC)c3cc(C)ccc3C)c(=O)c21	–	–	28.1%
Cc1nn(Cc2ccccc2)c(C)c1[C@@H]1C=C[C@@H](NC(=O)NC2CCCCC2)C1	inactive	–	–
CNc1ccc(OC2CCN(C(=O)NCCc3ccccc3)CC2)nc1	inactive	–	–
CC(c1cccs1)N(C)Cc1ccncc1 (configuration not stated)	inactive [at 44.1 µM]	–	–
Cc1ccccc1C(=O)NCc1nnc2ccc(-c3ccccc3)nn12	–	–	-7.27%
Cc1ccccc1CNC(=O)C1CCCN(Cc2cccnc2)CCC(=O)NCC1 (configuration not stated)	–	–	-19.7%
Cc1nc(-c2ccc(C(F)(F)F)cc2)cc([C@H]2CN3CC[C@H]2C[C@@H]3CNC(=O)C2CCC2)n1	–	–	-20.9%
COc1ccc(CN2C(=O)CO[C@H]3CN(C(=O)C4CC4)C[C@H]32)cc1	–	–	18.4% [at 44.1 µM]
COCCN1C(=O)CC[C@]2(C(=O)NCc3cccs3)CCCC[C@@H]12	–	–	-7.18%
Cc1noc(C)c1C(=O)N1CC(N(Cc2cccnc2)CC(C)C)C1	–	–	-2.89%
O=C(O)Cn1ccc2cc(OCCc3cccc(-c4cccnc4)c3)cnc21	–	–	1.28% [at 44.1 µM]

Compound	outcome	Potency	activity, negative = inhibition
CCOCCCNC(=O)N1C[C@@H](Oc2cccnc2)C[C@@H]1C(=O)N1CCOCC1	inactive	–	–
CCN(Cc1ccccc1)C(=O)CCS(=O)(=O)c1ccc2c(c1)oc(=O)n2C	inactive	–	–
COc1ccccc1/C=C/c1nc(C#N)c(NC(C)c2ccccc2)o1 (configuration not stated)	–	4.47 µM (active)	–
Cc1nn(-c2cccc(Br)c2)c(C)c1[C@@H]1C=C[C@@H](NC(=O)CC2(CC(=O)O)CCCC2)C1	inactive	–	–
CCn1c(=O)c2ccnn2c2ccc(C(=O)NC3CCCCC3)cc21	inactive	–	–
O=C(Cc1ccsc1)N1CCC(c2n[nH]c(=O)n2Cc2ccc(F)cc2)CC1	–	–	-19.7%
CNC(=O)[C@@H]1CN(C(=O)C2CC=CCC2)C[C@H]1c1nc(C)no1 (some centres not stated)	–	–	-11.6%
Cc1ccc(Cc2ccccc2C(=O)N2C[C@@H](CN(C)CCO)[C@@H](CO)C2)cc1	–	–	-19.7%
CN1CCCCCCN(C(=O)C2CCOCC2)[C@H]2CCC[C@H]2C1=O	–	–	6.93%
Cc1ccc(CN2CCc3nc(C)nc(-c4ccc(O)cc4)c3C2)cc1	inactive	–	–
CNC(=O)N1CCCN(S(C)(=O)=O)C(c2ccccc2)CC(=O)NCC1 (configuration not stated)	–	–	3.9%
COc1cc2c(cc1OC)C(CNC(=O)c1cccc(Cl)c1)N(C(=O)Nc1ccccc1)CC2 (configuration not stated)	inactive	–	–
Cc1cccc(CN2CCc3ncc(C(=O)NCc4ccccc4)n3CC2)n1	–	–	9.88% [at 44.1 µM]
COC1C(=O)N(CC2CC2)C12CCN(C(=O)NC1CCCCC1)CC2 (configuration not stated)	–	–	-18.9%
COc1ccc(-c2ccc3ncn(Cc4ccccc4)c(=O)c3n2)cc1OC	inactive	–	–
O=C1CC(NCc2ccoc2)CN1CCc1cccc(Cl)c1 (configuration not stated)	–	10 µM (active)	–
COc1ccc(N2CCN(C(=O)COc3ccc(NC(C)=O)cn3)CC2)cc1	–	–	-22.7%
COc1ccc(C(=O)N2CCC(Oc3ncccc3C(=O)N(C)C)C2)c(OC)c1 (configuration not stated)	–	–	0.886%
O=C(NCc1ccccc1)[C@H]1CN2CCC1C[C@@H]2Cn1cc(-c2ccc(F)cc2)nn1 (some centres not stated)	inactive	–	–
O=C(Nc1ccc(Cl)cc1)c1nc2c(o1)CCN(Cc1ccsc1)CC2	inactive [at 44.1 µM]	–	–
COCCNS(=O)(=O)c1cc(-c2nn3c(C)nnc3c3ccccc23)ccc1C	–	–	-3.2%
Cc1nn(CCC#N)c(C)c1[C@@H]1C=C[C@@H](NS(=O)(=O)c2ccccc2)C1	inactive	–	–
